The experiment concerns the target AMP-activated protein kinase, AMPK (Homo sapiens) (UniProt P54646+O43741+P54619+Q9UGJ0+Q9Y478+Q13131+Q9UGI9). In words: AMP-dependent Kinase enzyme assay. An in vitro enzyme assay that detects ADP turnover that is directly proportional to AMPK activity. This uses naive AMPK that is activated during the assay with MK-8722. Set-up: scale not given: direction of the effect not stated beside the values. It is filed as functional. As to conditions: 30 µM.
As for `CO[C@H]1CN(Cc2c(C)ccc3ncccc23)CC[C@H]1N`, the Percent Effect turned out to be 1.31%.

For `N[C@H]1CN(S(=O)(=O)Cc2ccccc2)C[C@@H]1C1CC1`, the Percent Effect is -5.29%.

Turning to `Cc1ccccc1[C@@H]1CN(CCOCCO)C[C@H]1C(=O)O`, the Percent Effect is -1.24%.

Consider `CCn1nc(C)c(C(C)Nc2cc(C3CCNCC3)nc(C)n2)c1C` (stereo not given), for which the Percent Effect is 0.304%.

On to `COc1cc(-c2cccc3c2OC(CN)C3)ccc1O` (stereo not given), for which the Percent Effect was found to be 59.7%.

As for `O=C(Cc1ccc2c(c1)CCC2)NC1CCN(Cc2ccccc2)CC1`, the Percent Effect was -0.352%.

`CC(c1nccs1)N(C)S(=O)(=O)NCc1ccccc1` (stereo not given): the Percent Effect was -1.57%.

On to `CCCNc1cc(-c2c[nH]nc2C2CCN(C(=O)C3CCC3)C2)ccn1` (stereo not given), for which the Percent Effect was found to be 43.5%.

Regarding `COc1ccc2nc(CNC(=O)C3CC4(CCNCC4)CN3C)[nH]c2c1` (stereo not given), the Percent Effect was -3.99%.

Turning to `COCCCN1CC2(CCN(C(=O)c3ncc(F)cc3F)CC2)CC1=O`, the Percent Effect is -0.49%.

On to `Cc1nonc1CN1CC[C@@](O)(C2CCOCC2)[C@H](C)C1`, for which the Percent Effect was -6.73%.

As to `COc1ccc(F)cc1CN(CC(N)=O)C(C)C`, the Percent Effect is -8.18%.

Take `CN(CCCc1cnn(C)c1)Cc1cc2n(n1)CCCNC2`: the Percent Effect was -0.861%.

With `COC[C@]1(O)CCN(c2cc(C3CC3)ncn2)CC1(C)C`, the Percent Effect was 10.6%.

With `CC(=O)NCC1CCCN(C(=O)Cc2c(C)noc2C)C1` (stereo not given), the Percent Effect is -3.15%.

On to `CN(CCOc1ccc(C#N)cc1)CC1CC1`, for which the Percent Effect was 22.9%.

Turning to `OCCC1(NCc2ccc(-n3cccn3)cc2)CCOCC1`, the Percent Effect was -4.22%.

Consider `COc1ccc(C2CCN(S(=O)(=O)CCCC#N)CC2)cc1`, for which the Percent Effect is -2.21%.

Take `Cc1csc(C(=O)N2CC(S(=O)(=O)C3CCCCC3)C2)c1`: the Percent Effect is -2.28%.

On to `COc1ccccc1C(=O)N1CCN(C(=O)CCCc2cn[nH]c2)CC1`, for which the Percent Effect was -2.48%.

In the case of `CCC(C)Oc1ccc(CNCCNS(C)(=O)=O)cc1Cl` (stereo not given), the Percent Effect was 5%.

`CCCSCC(=O)NCc1cccc(CN(C)CC)c1`: the Percent Effect was 5.85%.

As to `CC1CN(c2ncnc3sccc23)CCN1c1nccs1` (stereo not given), the Percent Effect was found to be 16.9%.

`Cc1nccn1[C@@H]1CC[C@@H](N(C)S(=O)(=O)c2cccc(F)c2)[C@H]1O`: the Percent Effect amounted to 28.1%.

As for `CCN(CC)C1CCN(C(=O)Nc2cc(F)c(OC)c(F)c2)C1` (stereo not given), the Percent Effect is -3.29%.

For `O=C(NCCS(=O)(=O)N1CCN(c2ncccn2)CC1)c1ccccc1`, the Percent Effect is -4.77%.

Take `COc1cccc(-n2cc(CN(C)Cc3ccnc(C(C)C)n3)cn2)c1`: the Percent Effect is -12.4%.

As for `Cc1cc(N(C)C)nc(N2CCn3c(nnc3C(C)C)C2)n1`, the Percent Effect worked out at 8.26%.

For `COCCN(C)c1cnn(C)c(=O)c1Br`, the Percent Effect is -10.9%.

On to `CCN(C)Cc1cccc(CNC(=O)CSCc2ccncc2)c1`, for which the Percent Effect is -11.3%.

Turning to `CCCC(=O)NC1CCCN(c2cncc(Br)c2)C1` (stereo not given), the Percent Effect was 22.4%.

Turning to `O=C(CNc1ccc(OCC2CCOCC2)cc1)NCc1ccco1`, the Percent Effect came out at 0.773%.

Turning to `Clc1snnc1CN(Cc1cccs1)C1CC1`, the Percent Effect stood at 3.68%.

Turning to `CN(CC(O)C(F)(F)F)C(=O)Nc1cccc(Cn2cccn2)c1` (stereo not given), the Percent Effect was -3.22%.

For the molecule `CCn1cc(-c2cc(C(=O)N3CCOCC3)c3cc(Cl)ccc3n2)cn1`, the Percent Effect stood at 11.8%.

Consider `COCCC(=O)NCCc1nc2cc(-c3ccc(OC)cc3)ncn2n1`, for which the Percent Effect amounted to 20%.

For `O=C(Nc1cccc(C(=O)OCC2CCCN2)c1)c1ccoc1` (stereo not given), the Percent Effect came to 0.474%.

Regarding `COc1ccc(S(=O)(=O)Nc2cccnc2-n2cncn2)cc1C`, the Percent Effect was -0.234%.

In the case of `Cc1nc(C)c(C(=O)N2CCCc3c(F)cccc32)o1`, the Percent Effect was -0.713%.

In the case of `N#Cc1cccc(S(=O)(=O)NC2CCN(CC(F)(F)F)C2)c1` (stereo not given), the Percent Effect is -2.39%.

Source of the values: ChEMBL document CHEMBL3988442, “University of Dundee, Small-Polar-MMV Screening Library” (2021).
